Source: PubChem BioAssay (NCATS)
Results filed as inconclusive are left out. Where a call stands in place of a potency, no number is given. Activity calls are given as the source filed them. Calls follow the shape of the dose curve; as a rule, active = well fitted curve in the direction sought with a large enough effect; inconclusive = small, poorly fitted or top-dose-only effect, or another doubt; inactive = no such curve, though single readings can be large; an effect the other way counts as inactive or inconclusive.

Each molecule was assayed against Thioredoxin reductase 1, cytoplasmic (Rattus norvegicus) (UniProt O89049) (assay: qHTS Assay for Substrates of Mammalian Selenoprotein Thioredoxin Reductase 1 (TrxR1) (AID 488772;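 also: NADPH fluorescence in the first read after selenite addition and not the 8 min delta; a drop in NADPH fluorescence below the no-compound background marks a TrxR1 substrate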)). Settings: purified TrxR1, NADPH consumption substrate assay; series mostly up to 57.1 µM.
Summary of the method: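 Quantitative HTS in Tris-HCl buffer at pH 7.5 with EDTA and Tween-20, using rat TrxR1, 400 uM NADPH and 400 uM selenite (final). A fall in initial NADPH fluorescence relative to background marked substrate behaviour.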

Chain of Thioredoxin reductase 1, cytoplasmic (Rattus norvegicus) (O89049 whole entry, looked up): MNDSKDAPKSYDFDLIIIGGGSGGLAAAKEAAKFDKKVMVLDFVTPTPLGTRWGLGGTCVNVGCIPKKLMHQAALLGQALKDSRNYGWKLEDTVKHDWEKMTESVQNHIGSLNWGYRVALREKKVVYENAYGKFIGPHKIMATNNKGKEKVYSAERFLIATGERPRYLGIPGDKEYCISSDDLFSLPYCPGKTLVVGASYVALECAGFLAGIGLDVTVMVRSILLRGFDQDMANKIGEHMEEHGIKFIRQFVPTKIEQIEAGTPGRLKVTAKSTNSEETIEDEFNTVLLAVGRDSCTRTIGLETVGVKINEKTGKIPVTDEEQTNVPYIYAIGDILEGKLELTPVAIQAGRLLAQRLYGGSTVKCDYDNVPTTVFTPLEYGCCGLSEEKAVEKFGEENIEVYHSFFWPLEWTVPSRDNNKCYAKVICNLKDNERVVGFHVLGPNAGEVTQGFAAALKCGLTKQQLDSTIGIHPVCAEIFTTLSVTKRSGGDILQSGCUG

SMILES | outcome
C[N+]1(C)CCOC(O)(c2ccc(-c3ccc(C4(O)C[N+](C)(C)CCO4)cc3)cc2)C1 (stereo unspecified) | inactive
COc1ccc2[nH]cc(CCN)c2c1 | inactive
NC(CCCCCP(=O)(O)O)C(=O)O (stereo unspecified) | inactive
CC(C)NP(=O)(NC(C)C)OP(=O)(NC(C)C)NC(C)C | inactive
C[C@]12Cc3cn4c(nc3C=C1CCC1C2CC[C@@]2(C)[C@H]1CC[C@@]2(O)C#N)nc1ccccc14 (stereo partly specified) | inactive
CCCN1CC[C@@H]2c3cc(O)ccc3CC[C@@H]21 | inactive
NCCCP(=O)(O)O | inactive
C=CCN1C[C@@H](C)N([C@H](c2ccc(C(=O)N(CC)CC)cc2)c2cccc(OC)c2)C[C@@H]1C | inactive
Cc1o[nH]c(=O)c1CC(N)C(=O)O (stereo unspecified) | inactive
C[N+](C)(C)CC#CCN1CCCC1=O | inactive
NC(C(=O)O)c1cc(=O)[nH]o1 (stereo unspecified) | inactive
O=C(O)c1cc[c]([Hg][Cl])cc1 | inactive
C[Se]C[C@H](N)C(=O)O | inactive
CO[C@H]1CC=C2CCN3CCC4=C(CC(=O)OC4)[C@]23C1 | inactive
COc1ccc(CNC(=O)/C=C/c2ccc3[nH]cc(CCN(C)C)c3c2)cc1 | inactive
COc1ccc(OC)c(C(O)C(C)N)c1 (stereo unspecified) | inactive

SMILES | outcome
CC12NC(Cc3ccccc31)c1ccccc12 (stereo unspecified) | inactive
NC(=O)c1ccc(OCC(O)CN2CC=C(c3ccc(F)cc3)CC2)cc1 (stereo unspecified) | inactive
C=CCN1CC[C@]23c4c5ccc(O)c4O[C@H]2/C(=N/NC(=O)c2ccccc2)CC[C@@]3(O)[C@H]1C5 | inactive
CC(=O)NBr | inactive
CN1CCc2cccc(Cl)c2CC1 | inactive
CN(C(=O)Cc1ccc(Cl)c(Cl)c1)C(CN1CCCC1)c1cccc(OCC(=O)O)c1 (stereo unspecified) | inactive
C[C@@H]1O[C@H](C[N+](C)(C)C)CS1 | inactive
CCCN(CCC)C1CCc2cccc(O)c2C1 (stereo unspecified) | inactive
C[C@H](Cc1ccc2c(c1)OC(C(=O)O)(C(=O)O)O2)NC[C@H](O)c1cccc(Cl)c1 | inactive
NCCc1ccc(S(=O)(=O)F)cc1 | inactive
Clc1ccc(N2CC3CCC(C2)N3)nn1 | inactive
NC(=O)c1cc(N2CC2)c([N+](=O)[O-])cc1[N+](=O)[O-] | inactive
O=S1(=O)N(CCN2CC=C(c3c[nH]c4cc(F)ccc34)CC2)c2cccc3c2N1CCC3 | inactive
NC(Cc1ccc(N(CCCl)CCCl)cc1)C(=O)O (stereo unspecified) | inactive
N[C@@H](CCl)C(=O)O | inactive
NC(N)=NOCC[C@H](N)C(=O)O | inactive

Each molecule was assayed against Thioredoxin reductase 1, cytoplasmic (Rattus norvegicus) (UniProt O89049) (assay: qHTS Assay for Inhibitors of Mammalian Selenoprotein Thioredoxin Reductase 1 (TrxR1) (AID 488773;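 also: drop in NADPH fluorescence over an 8 min run after selenite addition; nearly all actives have a fitted effect of over 40% in size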)). Settings: purified TrxR1 enzyme activity; Potency: inhibition; series mostly up to 57.1 µM.
Summary of the method: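 Steps: enzyme (90 nM) plus NADPH (400 uM final), 5 min at ~22 deg C; compound added, 15 min; selenite (400 uM final) added; fluorescence followed for 8 min. Concentration-response curves derived from the normalized delta values.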

SMILES | Potency
C[N+]1(C)CCOC(O)(c2ccc(-c3ccc(C4(O)C[N+](C)(C)CCO4)cc3)cc2)C1 (stereo unspecified) | inactive
COc1ccc2[nH]cc(CCN)c2c1 | inactive
NC(CCCCCP(=O)(O)O)C(=O)O (stereo unspecified) | inactive
C[C@]12Cc3cn4c(nc3C=C1CCC1C2CC[C@@]2(C)[C@H]1CC[C@@]2(O)C#N)nc1ccccc14 (stereo partly specified) | inactive
CCCN1CC[C@@H]2c3cc(O)ccc3CC[C@@H]21 | inactive
NCCCP(=O)(O)O | inactive
C[N+](C)(C)CCOC(=O)CBr | inactive
Cc1o[nH]c(=O)c1CC(N)C(=O)O (stereo unspecified) | inactive
CO[C@H]1CC=C2CCN3CCC4=C(CC(=O)OC4)[C@]23C1 | inactive
CC12NC(Cc3ccccc31)c1ccccc12 (stereo unspecified) | inactive
C=CCN1CC[C@]23c4c5ccc(O)c4O[C@H]2/C(=N/NC(=O)c2ccccc2)CC[C@@]3(O)[C@H]1C5 | inactive
CC(=O)NBr | inactive
CN(C(=O)Cc1ccc(Cl)c(Cl)c1)C(CN1CCCC1)c1cccc(OCC(=O)O)c1 (stereo unspecified) | inactive
C[C@@H]1O[C@H](C[N+](C)(C)C)CS1 | inactive
CCCN(CCC)C1CCc2cccc(O)c2C1 (stereo unspecified) | inactive
C[C@H](Cc1ccc2c(c1)OC(C(=O)O)(C(=O)O)O2)NC[C@H](O)c1cccc(Cl)c1 | inactive
NCCc1ccc(S(=O)(=O)F)cc1 | inactive
Clc1ccc(N2CC3CCC(C2)N3)nn1 | inactive
N[C@@H](CCl)C(=O)O | inactive
NC(N)=NOCC[C@H](N)C(=O)O | inactive

These molecules were tested against Flap endonuclease 1 (Homo sapiens) (UniProt P39748) (assay: qHTS Validation Assay for the Inhibitors of Human Flap endonuclease 1 (FEN1) (AID 488816)). Settings: FEN1 nuclease activity, fluorogenic DNA substrate; series mostly up to 57.1 µM.
Summary of the method: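 Human FEN1 (10 nM) preincubated 15 min at room temperature with compounds, then flap DNA substrate added at 50 nM final. Fluorescence read at 0 and 15 min; concentration-response fitted with four-parameter Hill equation.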

Chain of Flap endonuclease 1 (Homo sapiens) (P39748 whole entry, looked up): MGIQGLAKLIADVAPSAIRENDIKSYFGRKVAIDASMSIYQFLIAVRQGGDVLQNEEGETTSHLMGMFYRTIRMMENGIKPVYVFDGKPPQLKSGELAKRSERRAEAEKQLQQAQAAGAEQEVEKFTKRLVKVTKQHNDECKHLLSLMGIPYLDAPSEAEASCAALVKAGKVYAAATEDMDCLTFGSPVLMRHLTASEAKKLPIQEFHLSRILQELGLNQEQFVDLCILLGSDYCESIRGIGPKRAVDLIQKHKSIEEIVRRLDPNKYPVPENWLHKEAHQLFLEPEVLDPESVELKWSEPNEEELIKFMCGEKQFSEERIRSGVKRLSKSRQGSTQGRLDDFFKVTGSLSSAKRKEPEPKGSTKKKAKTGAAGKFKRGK

SMILES | Potency
C[N+]1(C)CCOC(O)(c2ccc(-c3ccc(C4(O)C[N+](C)(C)CCO4)cc3)cc2)C1 (stereo unspecified) | inactive
COc1ccc2[nH]cc(CCN)c2c1 | inactive
CC(C)NP(=O)(NC(C)C)OP(=O)(NC(C)C)NC(C)C | inactive
NCCCP(=O)(O)O | inactive
C[N+](C)(C)CC#CCN1CCCC1=O | inactive
O=C(O)c1cc[c]([Hg][Cl])cc1 | inactive
C[Se]C[C@H](N)C(=O)O | inactive
CC12NC(Cc3ccccc31)c1ccccc12 (stereo unspecified) | inactive
C=CCN1CC[C@]23c4c5ccc(O)c4O[C@H]2/C(=N/NC(=O)c2ccccc2)CC[C@@]3(O)[C@H]1C5 | inactive
CC(=O)NBr | inactive
CN1CCc2cccc(Cl)c2CC1 | inactive
CN(C(=O)Cc1ccc(Cl)c(Cl)c1)C(CN1CCCC1)c1cccc(OCC(=O)O)c1 (stereo unspecified) | inactive
CCCN(CCC)C1CCc2cccc(O)c2C1 (stereo unspecified) | inactive
C[C@H](Cc1ccc2c(c1)OC(C(=O)O)(C(=O)O)O2)NC[C@H](O)c1cccc(Cl)c1 | inactive
CC(Cc1ccc(OCC(=O)O)cc1)NCC(O)c1cccc(Cl)c1 (stereo unspecified) | inactive
Clc1ccc(N2CC3CCC(C2)N3)nn1 | inactive
NC(=O)c1cc(N2CC2)c([N+](=O)[O-])cc1[N+](=O)[O-] | inactive
N[C@@H](CCl)C(=O)O | inactive
NC(N)=NOCC[C@H](N)C(=O)O | inactive
